High-throughput results deposited in PubChem by National Center for Advancing Translational Sciences (NCATS).
Many of the other results were omitted from the sample, so hits are more common in it than they were.
TSG101-PTAP inh: inhibitors of HIV-1 PTAP binding to human TSG101, validation. Fluorescence polarization, FITC-PTAP peptide/Tsg101, 20 min. 44,000 tested, under 10 active. AID 1347069. Potency, µM (titrated, usually from 115 µM), usual class: inhibitors. Q99816
Target sequence (Q99816 whole entry, looked up): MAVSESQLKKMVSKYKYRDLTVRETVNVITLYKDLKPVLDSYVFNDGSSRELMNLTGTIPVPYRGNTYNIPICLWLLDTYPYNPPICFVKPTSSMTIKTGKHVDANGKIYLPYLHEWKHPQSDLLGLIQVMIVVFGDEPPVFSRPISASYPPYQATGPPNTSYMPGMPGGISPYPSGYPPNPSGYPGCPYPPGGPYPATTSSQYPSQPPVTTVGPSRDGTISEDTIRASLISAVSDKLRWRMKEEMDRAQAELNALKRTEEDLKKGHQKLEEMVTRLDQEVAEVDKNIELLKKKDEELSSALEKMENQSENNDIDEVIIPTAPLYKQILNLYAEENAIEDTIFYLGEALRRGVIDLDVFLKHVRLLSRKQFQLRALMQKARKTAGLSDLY
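FITC-labeled PTAP peptide (50 nM final) binding to Tsg101 binding domain (10 uM final) read by fluorescence polarization after 20 min at r.t. in HEPES pH 7.5 buffer. Actives by CRC class, <25 µM.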
B2AR arrestin ag: beta-arrestin recruitment by human beta2-adrenergic receptor ligands; 44,000 tested, under 10 active; AID 1347077; HTLA Tango cells, beta-arrestin recruitment, luciferase luminescence, 18 h; Potency, µM (highest dose often 46.1 µM), actives largely listed as activators
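Tango cells expressing recombinant beta2-AR and beta-arrestin were treated with compounds (up to 46 microM titration) in DMEM with 1% FBS for 18 hr at 37 degrees C. Beta-arrestin recruitment drove tTA-dependent luciferase, read by luminescence; curves were fitted and classed.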
NTMT1 inh: inhibitors of human N-terminal methyltransferase NTMT1; Q9BV86; NTMT1 MTase-Glo SAH luminescence, purified enzyme; Potency, µM (doses to about 114 µM), most hits filed as inhibitors; hit rate 2.5% among 59,000; AID 1645870; also: nearly all actives have a fitted effect of over 65% in size
Target sequence (Q9BV86 whole entry, looked up): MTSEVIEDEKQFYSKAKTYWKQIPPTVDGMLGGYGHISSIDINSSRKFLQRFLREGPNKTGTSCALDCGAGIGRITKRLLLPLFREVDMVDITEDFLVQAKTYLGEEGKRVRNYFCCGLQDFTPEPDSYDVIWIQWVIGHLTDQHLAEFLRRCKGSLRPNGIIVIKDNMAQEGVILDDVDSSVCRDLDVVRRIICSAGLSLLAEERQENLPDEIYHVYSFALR
FH mod: Identification of activators of human fumarate hydratase by quantitative high-throughput screening | hit rate 0.22% among 54,000 | Potency, µM (series often up to 79.9 µM), actives largely listed as inhibitors | FH coupled MDH/diaphorase resazurin fluorescence, 15 min | Fumarate hydratase, mitochondrial (Homo sapiens), P07954; also: the screen sought activators but most active calls are inhibition curves; nearly all actives have a fitted effect of over 45% in size
GALK inhibitor: inhibits human galactokinase; recombinant GALK, Kinase-Glo ATP luminescence, 1 h; Potency, µM (titrated, usually from 57.5 µM), hits mostly inhibitors; 44,000 tested, under 10 active; AID 1347072
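Compounds were pinned into ATP buffer, then GALK-galactose mix was added (final 5 nM enzyme, 35 uM ATP, 100 uM galactose, pH 8.0). After 1 h at room temperature, Kinase-Glo Plus was added and luminescence read.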
GALC G270D act: raises human GALC G270D mutant activity in cells | AID 1159614 | hit rate 0.1% among 45,000 | Potency, µM (series often up to 57.5 µM), hits mostly activators | P54803 | 145M-Twi-hGALC-G270D cells (Twitcher mouse brain line with human GALC G270D), HMU-beta-Gal fluorescence, 48 h; also: nearly all actives have a fitted effect of over 65% in size
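Mutant human GALC (G270D), stably expressed in a Twitcher mouse brain cell line lacking endogenous GALC, is measured in live-treated cells via 6-hexadecanoylamino-4-methylumbelliferyl-β-galactoside hydrolysis (0.1 mM final, pH 5.2) with fluorescent detection.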
Numbers stand for hits; ! = not confirmed by another sample. Calls follow the shape of the dose curve; as a rule, active = well fitted curve in the direction sought with a large enough effect; inconclusive = small, poorly fitted or top-dose-only effect, or another doubt; inactive = no such curve, though single readings can be large; an effect the other way counts as inactive or inconclusive.

Screening C[C@@H]1C[C@@H](O)[C@]2(O)O[C@@H]3C[C@@]4(C=O)C(CC[C@@H]5C4CC[C@]4(C)[C@@](O)(C6=CC(=O)OC6)CC[C@]54O)C[C@H]3OC2O1 (stereo partly specified) returned NTMT1 inh inactive and FH mod inactive.
Cc1cc(SCc2sc(-c3ccc(C(F)(F)F)c(F)c3)nc2C)ccc1OCC(=O)O was read as NTMT1 inh 71µM! and FH mod inconclusive.
For CC1=C(O)C(=O)C=C2C1=CC=C1[C@@]2(C)CC[C@@]2(C)[C@@H]3C[C@](C)(C(=O)O)CC[C@]3(C)CC[C@]12C the results were NTMT1 inh 16µM! and FH mod inconclusive.
Oc1ccc([C@H]2CNCc3c2ccc(O)c3O)cc1O was read as NTMT1 inh 2.8µM, FH mod 31µM and GALC G270D act inactive.
For O=C(CBr)Nc1ccc(Cl)cc1C(=O)c1ccccc1F the results were NTMT1 inh 14µM, FH mod inactive and GALC G270D act inactive.
`CCCCCCCCCCCC[N+](C)(C)CCOc1ccccc1` gave NTMT1 inh inconclusive, FH mod inactive and GALC G270D act inactive.
`Cc1[nH]nc2ccc(-c3cncc(OC[C@@H](N)Cc4c[nH]c5ccccc45)c3)cc12` gave NTMT1 inh 40µM! and FH mod inactive.
`COc1ccc2c(c1)CN(C)CC2c1ccc(Cl)c(Cl)c1` (stereo unspecified) gave NTMT1 inh inconclusive and FH mod inactive.
Cc1ncc(OC[C@@]2(c3cccc(F)c3)C[C@H]2C(=O)Nc2ccc(F)cn2)c(C)n1 was read as NTMT1 inh inactive.
For COc1cc(CCNCc2ccccc2O)c(OC)cc1C#N the results were NTMT1 inh inactive and FH mod inactive.
O=C(NCCCNc1nc(Nc2ccc(N3CCOCC3)cc2)ncc1C1CC1)C1CCC1 was read as NTMT1 inh inactive and FH mod inactive.
`C[C@@H]1CC[C@@]2(OC1)O[C@H]1C[C@H]3[C@@H]4CC=C5C[C@@H](O[C@@H]6O[C@H](CO)[C@@H](O[C@@H]7O[C@@H](C)[C@H](O)[C@@H](O)[C@@H]7O)[C@H](O)[C@@H]6O[C@@H]6O[C@@H](C)[C@H](O)[C@@H](O)[C@@H]6O)CC[C@]5(C)[C@@H]4CC[C@]3(C)[C@@H]1[C@H]2C` gave NTMT1 inh inactive and FH mod inactive.
For Nc1c(C(=O)Nc2ccc(Cl)cc2)sc2nc3c(cc12)N1CCC3CC1 the results were TSG101-PTAP inh inactive, B2AR arrestin ag inactive, NTMT1 inh inconclusive, FH mod inactive, GALK inhibitor inactive and GALC G270D act 32µM.
`CN1CCC[C@@H]1Cc1c[nH]c2ccc(Nc3ncccc3[N+](=O)[O-])cc12` gave NTMT1 inh inactive and FH mod inactive.
`COC(=O)C12C(=O)C(C)(O)C(=O)C1(C)C(C)=CC1C34CCC(OC3=O)C(C)(C)C4CCC12C` (stereo unspecified) gave NTMT1 inh inactive and FH mod inactive.
`C[C@H]1C2Cc3ccc(O)cc3[C@@]1(C)CCN2CC1CC1` gave FH mod inactive.
`CN(C)[C@@H]1C(=O)C(C(N)=O)=C(O)[C@@]2(O)C(=O)C3=C(O)c4c(O)cccc4[C@@](C)(O)[C@H]3[C@H](O)[C@@H]12` gave NTMT1 inh 79µM and FH mod inactive.
Screening Nc1ccc(N=Nc2ccccc2)cc1 returned NTMT1 inh 126µM, FH mod inconclusive and GALC G270D act inactive.
`CCOc1ccc(CN(CCc2ccc3c(c2)OCO3)Cc2cccc(OC)c2)cc1` gave TSG101-PTAP inh inactive, B2AR arrestin ag inactive, NTMT1 inh inactive, FH mod inactive, GALK inhibitor inactive and GALC G270D act inactive.
For OCCCCC#Cc1cncc(OC[C@@H]2CCN2)c1 the results were NTMT1 inh inactive and FH mod inactive.
CCOc1ccc(CN(CCc2ccc3c(c2)OCO3)Cc2cccc(Br)c2)cc1 was read as TSG101-PTAP inh inactive, B2AR arrestin ag inactive, NTMT1 inh 8.9µM, FH mod inactive, GALK inhibitor inactive and GALC G270D act inactive.
`C=CC[C@]1(O)CC[C@H]2[C@@H]3CCC4=CC(=O)CCC4=C3C=C[C@@]21C` gave NTMT1 inh 22µM, FH mod inactive and GALC G270D act inactive.
N#Cc1cn([C@@H]2O[C@H](CO)[C@H](O)[C@@H]2O)c2ncnc(N)c12 was read as NTMT1 inh 8.9µM and FH mod inactive.
Screening C[C@@H]1[C@H](O)[C@@H](C)/C=C/C=C/CC/C=C/C=C/C=C/C=C/[C@H](O[C@H]2O[C@@H](C)[C@H](O)[C@@H](N)[C@H]2O)C[C@@H]2O[C@](O)(C[C@@H](O)[C@H](O)CC[C@@H](O)C[C@@H](O)C[C@@H](O)CC(=O)O[C@H]1C)C[C@H](O)[C@H]2C(=O)O returned NTMT1 inh inactive and FH mod inactive.
For Cc1cc(C)c(OP(=O)(OCc2c(-c3ccccc3)no[n+]2[O-])Oc2c(C)cc(C)cc2C)c(C)c1 the results were NTMT1 inh inactive.
N#Cc1ccc(NC(=O)Nc2nnc(-c3ccncc3)s2)cc1Cl was read as NTMT1 inh inactive.
CN1CCc2cc(O)cc3c2[C@H]1Cc1ccc(O)c(O)c1-3 was read as FH mod 14µM.
Screening C/C=C1/CN2CC[C@]34C(=Nc5ccccc53)[C@@H]2C[C@@H]1[C@H]4C(=O)OC returned NTMT1 inh inactive and FH mod inactive.
`C[C@]12CC[C@H]3[C@@H](CCC4=CC(=O)CC[C@@H]43)[C@@H]1CC[C@@H]2OC(=O)CCc1ccco1` gave NTMT1 inh 25µM, FH mod inactive and GALC G270D act inactive.
`CCN(CC)C(C)C(=O)c1ccccc1` (stereo unspecified) gave NTMT1 inh inactive, FH mod inactive and GALC G270D act inactive.
NCCc1cc(O)c(O)cc1O was read as NTMT1 inh 28µM, FH mod inactive and GALC G270D act inactive.
`Nc1ncnc2c1ncn2[C@@H]1O[C@H](COP(=O)(O)CP(=O)(O)OP(=O)(O)O)C(O)[C@H]1O` (stereo partly specified) gave FH mod inactive.
`CCCCCCCCCC(CC)c1ccc(S(=O)(=O)O)cc1` (stereo unspecified) gave NTMT1 inh 10µM, FH mod inconclusive and GALC G270D act inactive.
COP(=S)(OC)SCN1C(=O)c2ccccc2C1=O was read as NTMT1 inh 28µM, FH mod inactive and GALC G270D act inactive.
